{"source": "the supplement of paper PMC3334620", "note": "The full ranking holds about 33,000 sequences; the median of “E-score (-0.5 to 0.5)” is about -0.054, and the highest 2% start at about 0.39. The full list was thinned out, with the highest values kept by preference."}
{"target": "Ylr278c (UniProt Q05854)", "sequence (Q05854 whole entry, the tested form may be a part)": "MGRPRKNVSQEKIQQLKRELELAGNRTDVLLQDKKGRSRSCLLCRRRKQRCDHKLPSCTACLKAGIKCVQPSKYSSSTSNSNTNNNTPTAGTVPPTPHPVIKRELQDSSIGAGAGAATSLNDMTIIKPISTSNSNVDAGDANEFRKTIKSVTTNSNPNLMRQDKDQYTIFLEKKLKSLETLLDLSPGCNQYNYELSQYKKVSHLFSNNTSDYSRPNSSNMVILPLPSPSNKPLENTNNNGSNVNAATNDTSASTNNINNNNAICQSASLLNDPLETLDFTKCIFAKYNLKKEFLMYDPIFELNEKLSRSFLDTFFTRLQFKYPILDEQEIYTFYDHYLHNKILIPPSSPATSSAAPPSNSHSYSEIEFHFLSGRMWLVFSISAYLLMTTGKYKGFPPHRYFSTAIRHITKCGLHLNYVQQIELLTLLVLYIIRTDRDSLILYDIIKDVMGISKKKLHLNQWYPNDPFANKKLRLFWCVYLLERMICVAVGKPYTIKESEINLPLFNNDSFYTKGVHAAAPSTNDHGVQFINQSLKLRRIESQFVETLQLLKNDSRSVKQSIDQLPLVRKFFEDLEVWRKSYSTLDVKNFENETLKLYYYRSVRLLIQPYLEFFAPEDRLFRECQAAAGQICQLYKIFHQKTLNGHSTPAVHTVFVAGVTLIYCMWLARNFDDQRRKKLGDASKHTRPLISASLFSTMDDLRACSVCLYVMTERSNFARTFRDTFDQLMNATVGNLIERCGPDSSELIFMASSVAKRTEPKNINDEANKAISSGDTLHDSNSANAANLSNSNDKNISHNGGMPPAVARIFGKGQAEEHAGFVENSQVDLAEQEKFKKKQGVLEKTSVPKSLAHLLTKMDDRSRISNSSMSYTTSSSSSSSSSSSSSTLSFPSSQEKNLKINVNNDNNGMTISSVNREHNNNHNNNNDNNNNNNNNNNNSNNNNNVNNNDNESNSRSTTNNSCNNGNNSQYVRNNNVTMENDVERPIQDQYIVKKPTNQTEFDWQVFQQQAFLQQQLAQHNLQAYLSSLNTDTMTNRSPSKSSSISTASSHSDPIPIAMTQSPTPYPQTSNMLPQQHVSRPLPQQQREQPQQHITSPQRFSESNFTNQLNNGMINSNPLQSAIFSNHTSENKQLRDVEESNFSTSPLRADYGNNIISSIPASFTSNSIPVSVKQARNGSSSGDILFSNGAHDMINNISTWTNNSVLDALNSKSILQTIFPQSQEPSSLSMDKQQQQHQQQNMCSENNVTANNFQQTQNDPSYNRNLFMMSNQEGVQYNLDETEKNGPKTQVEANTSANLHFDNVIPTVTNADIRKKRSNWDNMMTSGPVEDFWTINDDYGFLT", "assay": "PBM E-score (8-mer binding enrichment) (E-score (-0.5 to 0.5)); higher = stronger / more preferred TF binding", "settings": "protein concentration: 200 nM; construct: GST-DNA-binding domain", "protocol": "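Universal 'all 10-mer' protein binding microarrays (Agilent AMADID 015681) probed with GST-tagged S. cerevisiae TFs (full-length or DBD) made by in vitro transcription/translation (PURExpress), about 100-200 nM. Bound TF was detected with fluorescent anti-GST. Each ungapped 8-mer (which stands for itself and its reverse complement) is scored by the PBM enrichment score (E-score), a modified Wilcoxon-Mann-Whitney statistic from -0.5 to +0.5, computed with the Universal PBM Analysis Suite. Scale: above 0.35 generally sequence-specific binding.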"}
{"sequence": "ATTCCGTG", "PBM E-score": 0.361}
{"sequence": "CCTGTGGC", "PBM E-score": -0.166}
{"sequence": "GATGGGGC", "PBM E-score": -0.023}
{"sequence": "AATTTCCT", "PBM E-score": 0.0327}
{"sequence": "CATCCCGG", "PBM E-score": 0.342}
{"sequence": "ACTCCTAG", "PBM E-score": -0.114}
{"sequence": "AGGAGTGA", "PBM E-score": -0.0619}
{"sequence": "AAAAAGAG", "PBM E-score": -0.21}
{"sequence": "AAGCTCTG", "PBM E-score": -0.356}
{"sequence": "GCACCGGA", "PBM E-score": 0.429}
{"sequence": "GCTGGAGA", "PBM E-score": -0.271}
{"sequence": "CAGAAATA", "PBM E-score": 0.0765}
{"sequence": "CCTTAGAG", "PBM E-score": -0.172}
{"sequence": "CACGGAAC", "PBM E-score": 0.276}
{"sequence": "GAGACTAC", "PBM E-score": 0.0263}
{"sequence": "GACCATGA", "PBM E-score": 0.0081}
{"sequence": "CATCGGAG", "PBM E-score": 0.457}
{"sequence": "AGTCCTAT", "PBM E-score": -0.0902}
{"sequence": "CCTCGGAA", "PBM E-score": 0.39}
{"sequence": "CGCGGACC", "PBM E-score": 0.386}
{"sequence": "CGGAGGCA", "PBM E-score": 0.34}
{"sequence": "GACGGAGC", "PBM E-score": 0.378}
{"sequence": "AATCGGTG", "PBM E-score": 0.126}
{"sequence": "CAAAGGTC", "PBM E-score": -0.224}
{"sequence": "GTATCGAA", "PBM E-score": -0.103}
{"sequence": "AAGCAATT", "PBM E-score": -0.0901}
{"sequence": "CAATCGGA", "PBM E-score": 0.425}
{"sequence": "ATTCATAC", "PBM E-score": 0.0829}
{"sequence": "CCGGACCA", "PBM E-score": 0.369}
{"sequence": "ATCGAAAG", "PBM E-score": -0.0309}
{"sequence": "AGACTCCG", "PBM E-score": 0.418}
{"sequence": "ACGGAAAC", "PBM E-score": 0.278}
{"sequence": "CGGAGTGA", "PBM E-score": 0.459}
{"sequence": "CCGGAGGA", "PBM E-score": 0.465}
{"sequence": "ACATTCAA", "PBM E-score": 0.0683}
{"sequence": "CAATGGTG", "PBM E-score": -0.248}
{"sequence": "ATAATGCA", "PBM E-score": -0.276}
{"sequence": "GGGCAACA", "PBM E-score": 0.0452}
{"sequence": "CATGTACG", "PBM E-score": -0.0652}
{"sequence": "GCCCCGAA", "PBM E-score": 0.301}
{"sequence": "AAGGCATT", "PBM E-score": -0.246}
{"sequence": "ATCCATTC", "PBM E-score": -0.0913}
{"sequence": "CGTTGGAA", "PBM E-score": -0.0729}
{"sequence": "AGACACTG", "PBM E-score": -0.321}
{"sequence": "CTACCGGA", "PBM E-score": 0.348}
{"sequence": "CGGAGTTA", "PBM E-score": 0.493}
{"sequence": "GACTGCTA", "PBM E-score": -0.277}
{"sequence": "TAACCGCA", "PBM E-score": 0.0534}
{"sequence": "AAGTGGTA", "PBM E-score": -0.0771}
{"sequence": "CCACCGGA", "PBM E-score": 0.455}
{"sequence": "AGGCGGCG", "PBM E-score": 0.193}
{"sequence": "GCTCCGAC", "PBM E-score": 0.374}
{"sequence": "CGCCGGAG", "PBM E-score": 0.459}
{"sequence": "CCCGGTAG", "PBM E-score": 0.252}
{"sequence": "CTAGCGGC", "PBM E-score": 0.0333}
{"sequence": "GCTATCAC", "PBM E-score": -0.108}
{"sequence": "CACCGGTA", "PBM E-score": 0.297}
{"sequence": "AACACCGC", "PBM E-score": 0.27}
{"sequence": "CGTCGGTC", "PBM E-score": 0.215}
{"sequence": "CAGGTTCC", "PBM E-score": 0.0369}
{"sequence": "ATGTCCCG", "PBM E-score": 0.319}
{"sequence": "CCGGAGAC", "PBM E-score": 0.444}
{"sequence": "CCGGCGGA", "PBM E-score": 0.456}
{"sequence": "TCCGAAAA", "PBM E-score": 0.431}
{"sequence": "TCTCCTAA", "PBM E-score": -0.144}
{"sequence": "CGGGACTC", "PBM E-score": 0.341}
{"sequence": "ACCTTGTC", "PBM E-score": -0.192}
{"sequence": "CCTCCGCG", "PBM E-score": 0.416}
{"sequence": "AAGCCCGT", "PBM E-score": 0.0339}
{"sequence": "GGAGAAAC", "PBM E-score": 0.309}
{"sequence": "CGCTTTTA", "PBM E-score": 0.129}
{"sequence": "ACAGGCCG", "PBM E-score": 0.156}
{"sequence": "ACTACAAA", "PBM E-score": -0.0603}
{"sequence": "CCGATTCC", "PBM E-score": 0.393}
{"sequence": "ACTCTTCA", "PBM E-score": -0.191}
{"sequence": "AACTTCCT", "PBM E-score": 0.00298}
{"sequence": "CTTTACAC", "PBM E-score": 0.022}
{"sequence": "GAATGCAA", "PBM E-score": 0.00843}
{"sequence": "AGAGCTAA", "PBM E-score": -0.171}
{"sequence": "ACTCCGGA", "PBM E-score": 0.494}
{"sequence": "GAAACCAA", "PBM E-score": 0.0455}
{"sequence": "GAAGCCAA", "PBM E-score": 0.0199}
{"sequence": "GCGCCGAA", "PBM E-score": 0.302}
{"sequence": "ACGCGGAG", "PBM E-score": 0.421}
{"sequence": "ATTTCCTG", "PBM E-score": 0.0615}
{"sequence": "CCGATTTA", "PBM E-score": 0.396}
{"sequence": "AGTCCGAC", "PBM E-score": 0.431}
{"sequence": "GGTCCGAA", "PBM E-score": 0.439}
{"sequence": "CACTCCAA", "PBM E-score": 0.031}
{"sequence": "ACGGAGCT", "PBM E-score": 0.395}
{"sequence": "GCTCCAAA", "PBM E-score": -0.172}
{"sequence": "ATCCGCAG", "PBM E-score": 0.259}
{"sequence": "AGCAATCG", "PBM E-score": -0.0973}
{"sequence": "GACTCCAC", "PBM E-score": -0.0152}
{"sequence": "ACTCCGCT", "PBM E-score": 0.417}
{"sequence": "ACCTCCAC", "PBM E-score": 0.0767}
{"sequence": "TACTCCTA", "PBM E-score": -0.187}
{"sequence": "GAAATCGC", "PBM E-score": 0.214}
{"sequence": "CACGCTCC", "PBM E-score": 0.129}
{"sequence": "TACAGTGA", "PBM E-score": -0.253}
{"sequence": "AATAGATA", "PBM E-score": -0.126}
{"sequence": "AGGTGTCG", "PBM E-score": 0.0347}
{"sequence": "GAAACCTC", "PBM E-score": 0.0208}
{"sequence": "TCCGGCGA", "PBM E-score": 0.437}
{"sequence": "AACTCCAA", "PBM E-score": -0.00212}
{"sequence": "CAAGCCGG", "PBM E-score": 0.263}
{"sequence": "TAACTTGA", "PBM E-score": -0.237}
{"sequence": "GACGCACA", "PBM E-score": 0.146}
{"sequence": "CAACTGGG", "PBM E-score": -0.0669}
{"sequence": "CACTCCGC", "PBM E-score": 0.393}
{"sequence": "ACCGGACC", "PBM E-score": 0.384}
{"sequence": "CTGAGTCC", "PBM E-score": 0.00022}
{"sequence": "ATTCCAAC", "PBM E-score": -0.176}
{"sequence": "CGGCCTTA", "PBM E-score": 0.352}
{"sequence": "ATAGAGAG", "PBM E-score": -0.283}
{"sequence": "GACCGAAC", "PBM E-score": 0.122}
{"sequence": "CGGAAAAC", "PBM E-score": 0.373}
{"sequence": "GTCATGAC", "PBM E-score": 0.0612}
{"sequence": "CCCGCCGA", "PBM E-score": 0.334}
{"sequence": "ATGGAGAC", "PBM E-score": -0.103}
{"sequence": "AGCGGAAC", "PBM E-score": 0.333}
{"sequence": "GAGCCGGC", "PBM E-score": 0.325}
{"sequence": "GGGTCGCA", "PBM E-score": 0.139}
{"sequence": "AATGGAAT", "PBM E-score": 0.0961}
{"sequence": "CCCATAGG", "PBM E-score": -0.0984}
{"sequence": "AACTGCGA", "PBM E-score": 0.148}
{"sequence": "CACGGACC", "PBM E-score": 0.282}
{"sequence": "CAATGCCG", "PBM E-score": 0.365}
{"sequence": "AGTCCGAA", "PBM E-score": 0.425}
{"sequence": "CAGCTCCC", "PBM E-score": -0.153}
{"sequence": "CCTAGTAA", "PBM E-score": 0.00285}
{"sequence": "GCCGCCGA", "PBM E-score": 0.338}
{"sequence": "CGGAGAGA", "PBM E-score": 0.402}
{"sequence": "TCGCGGAA", "PBM E-score": 0.342}
{"sequence": "GCCCTCAC", "PBM E-score": -0.226}
{"sequence": "GGGAACTA", "PBM E-score": 0.11}
{"sequence": "AGCGGAAA", "PBM E-score": 0.358}
{"sequence": "AATCCTAT", "PBM E-score": 0.181}
{"sequence": "AATAATAT", "PBM E-score": 0.23}
{"sequence": "GTCAGATA", "PBM E-score": -0.151}
{"sequence": "CGTCCAAA", "PBM E-score": 0.14}
{"sequence": "GCCCGACA", "PBM E-score": 0.216}
{"sequence": "GGGAATTA", "PBM E-score": 0.143}
{"sequence": "CATCCCCG", "PBM E-score": 0.396}
{"sequence": "CCGGAAAA", "PBM E-score": 0.453}
{"sequence": "GTCCGGAA", "PBM E-score": 0.44}
{"sequence": "CGACTCAA", "PBM E-score": 0.0186}
{"sequence": "ATTTCGGG", "PBM E-score": 0.235}
{"sequence": "CCGGAATA", "PBM E-score": 0.434}
{"sequence": "CACTGGCC", "PBM E-score": -0.0953}
{"sequence": "ACGGGATA", "PBM E-score": 0.261}
{"sequence": "CCGCGCAG", "PBM E-score": 0.274}
{"sequence": "ATTTCGGA", "PBM E-score": 0.45}
{"sequence": "AGCGAAGG", "PBM E-score": -0.0577}
{"sequence": "AGGGCCCA", "PBM E-score": 0.00775}
{"sequence": "CTCAAGTC", "PBM E-score": -0.225}
{"sequence": "AGGATTCC", "PBM E-score": -0.00339}
{"sequence": "CCCCGCAA", "PBM E-score": 0.225}
{"sequence": "CGGAACAA", "PBM E-score": 0.427}
{"sequence": "TAGCCATA", "PBM E-score": -0.329}
{"sequence": "GTTTCGGA", "PBM E-score": 0.4}
{"sequence": "GGGCCGAA", "PBM E-score": 0.198}
{"sequence": "CTGGGCAC", "PBM E-score": -0.183}
{"sequence": "CCTCGGTA", "PBM E-score": -0.0307}
{"sequence": "ATGCACAC", "PBM E-score": -0.153}
{"sequence": "AGCCCGGG", "PBM E-score": 0.328}
{"sequence": "GCCGGGCA", "PBM E-score": 0.304}
{"sequence": "GTGCCGGA", "PBM E-score": 0.438}
{"sequence": "AAGATTCT", "PBM E-score": -0.242}
{"sequence": "CGAACGGA", "PBM E-score": 0.312}
{"sequence": "CACCGAGA", "PBM E-score": 0.034}
{"sequence": "CATCCATA", "PBM E-score": -0.123}
{"sequence": "CACTTGCC", "PBM E-score": 0.0403}
{"sequence": "CTCACGGA", "PBM E-score": 0.264}
{"sequence": "GGGGAATA", "PBM E-score": 0.141}
